Compounds without any hit were thinned out: in the full panel of roughly 83,000, 20% have a hit.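 How to read the values: 0–100, growth inhibition (40 = 60% inhibited); 0, no net growth; -100 to 0, cell death (-40 = 40% of starting cells died; -100 = all dead).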 Activity calls are given as the source filed them. Rule for the calls: active = growth percent below 10; inactive = the rest.

For this assay, the system named is HL-60(TB) leukemia. As to the kind of experiment: NCI-60 one-dose screen, 48 h (100 = growth as untreated, 0 = no growth, -100 = all killed). Particulars: 10 µM unless noted.
For `CSc1cccc(NC(=O)Nc2nc3c(C)cccc3s2)c1`, the growth was 85.8% (inactive). For the compound `COc1cc(-c2nc3nc4sc(C)c(C)c4c(=O)n3[nH]2)cc(OC)c1OC`, the growth was 80.7% (inactive).

`Oc1c(CN2CCC(N3CCOCC3)CC2)cc(Cc2cc(CN3CCC(N4CCOCC4)CC3)c(O)c3ncccc23)c2cccnc12`: the growth is -5.88% (active). Next, `CCC(=O)Oc1ccc(/C(=C(\C)c2ccccc2)c2ccc(OCCN(CC)CC)cc2)cc1`: 45.1% (inactive); `CS/C(=C\c1ccc(C(=O)c2ccc(C)cc2)n1C)S(C)=O` (stereo not given): 53.6% [100 µM] (inactive). For `C[N+](C)(C)CCOC(OCC[N+](C)(C)C)(c1ccccc1)c1ccccc1` the value was 110% (inactive).

With `COc1ccc2nc(C)cc(Sc3nc4ccccc4s3)c2c1`, the growth was 6.64% (active). Next, `CCC1=C(c2ccc(OC)cc2)C(C)(C)Oc2c1ccc(O)c2CN1CCCC1`: -25.4% (active).

On to `COc1cc2c(cc1OC)C(Sc1ccc(Cl)cc1)c1c(nc(N)c(C#N)c1N)O2` (stereo not given), for which the growth is -25.1% (active). For `COC(=O)C1OC1c1cc([N+](=O)[O-])ccc1OC` (stereo not given), the growth is 99.1% (inactive). Next, `CCCCNc1nnc2n(Cc3ccccc3)c(=O)c3c4c(sc3n12)CCCC4`: 90.5% (inactive); `Cc1cc(C)c(O)c(CNCCCNCc2cc(C)cc(C)c2O)c1`: 48.6% (inactive). For `COc1cc2nc(N3CCCC3)nc(Nc3ccccc3)c2cc1OC` the value was -53.9% (active); for `COc1cc(OC)c(/C=C/c2c3ccccc3cc[n+]2C)c(OC)c1`, -25.1% (active).

As to `O=C1/C(=C/c2ccc(Cl)cc2)CN(C(=O)CCN2CCC(=NO)CC2)C/C1=C\c1ccc(Cl)cc1`, the growth was -13% (active). Next, `CCCCC(C=O)(C=C=C(C)C)CC` (stereo not given): 104% (inactive); `Nc1ccn(C2CC(N)C(CO)O2)c(=O)n1` (stereo not given): 84.6% (inactive). Next, `CCOC(=O)c1c(C(F)(F)F)n([O-])c2ccc(Cl)cc2[n+]1=O`: -65.2% (active).

For the compound `N=c1sc2ccccc2n1CC(=O)O`, the growth is 114% (inactive). For `Cc1nnc(N/N=C/c2ccc([N+](=O)[O-])o2)[nH]c1=O`, the growth was -34.8% (active). Next, `C/C(Cc1ccc(Cl)cc1)=C(\c1ccc(OCCN2CCCCCC2)cc1)c1ccc(OC(=O)c2ccccc2)cc1`: 23.1% (inactive); `CO[C@]12C=C/C(=C(/C(=O)OCc3cccnc3)C(=O)CCCCCCCC[C@]3(OC)C=C/C(=C(/C(=O)OCc4cccnc4)C(=O)CCCCCCCC1)O3)O2`: -29.3% (active); `COc1ccc(-c2nc(SCCC(C)C)nc(N/N=C(/C)c3ccc(C)cc3)c2C#N)cc1`: 89.8% (inactive). Next, `Fc1ccc(-c2nc(-c3nc4ncccc4[nH]3)cc3c2[nH]c2ccccc23)cc1F`: 86.4% (inactive); `O=C(Nc1ccccc1N1CCCC1=O)c1oc2ccc(F)cc2c1-c1cnn(-c2ccccc2)c1`: 84.8% [50 µM] (inactive); `O=C1CSC(c2ccccc2)N1c1ccccc1` (stereo not given): 99.7% (inactive). For `COc1cc2c(cc1-c1c(C)noc1C)ncc1nc(C3CCC(F)(F)CC3)n([C@@H](C)COC(F)F)c12` the value was 18% (inactive); for `CN(C)c1ccc(N=Nc2ccc(Br)cn2)c(O)c1`, -41.4% (active); for `NC(=O)CSc1nc(-c2ccc(F)cc2)cc(-c2ccco2)n1`, 108% (inactive). As for `COC(=O)C1=CCC(n2cnc3c(N)ncnc32)O1` (stereo not given), the growth is 94% (inactive). Next, `CCCCN(CCC)CCCCCCCCCCN1CCCc2ccccc21`: 42.2% (inactive).

`C=CCN1C(=O)c2ccccc2C1=O`: the growth is 101% (inactive). Next, `N#CC(I)CS(=O)(=O)c1ccccc1` (stereo not given): 99% (inactive); `COc1ccc(C(=O)NC(=O)Nc2ccc3c(c2)NC(=O)/C3=C\c2[nH]c(C)c(CCC(=O)O)c2C)c(F)c1`: 43.2% (inactive); `COc1ccc(-c2nnc(SCC(=O)Nc3ccc(C(=O)/C=C/c4ccc(Cl)cc4)cc3)o2)cc1OC`: 93.1% (inactive). Regarding `C=COC(=O)C(C)(C)C`, the growth was 98.9% (inactive). Next, `FC(F)(F)c1ccc2c(Nc3cccc(C4CC(c5ccccc5)=NN4c4ccc(Cl)cc4)c3)ccnc2c1` (stereo not given): 36.5% (inactive); `CCOC(=O)c1ccc2c(c1)nc(-c1ccc(OCc3ccccc3)c(OC)c1)n2-c1cc(C(C)(C)C)[nH]n1`: 81.6% (inactive); `CCOC(=O)Nc1cc2c(c(N)n1)N=C(c1ccccc1)CO2`: -0.963% (active). For `CC1CN(C2CCCCC2)C(=S)N(c2ccccc2)C1=O` (stereo not given) the value was 85% (inactive).

For the origin of these results see PubChem BioAssay (NCI).
